Some test systems named below: SR leukemia; RPMI-8226 leukemia; OVCAR-8 ovarian; OVCAR-5 ovarian; OVCAR-4 ovarian; SK-OV-3 ovarian; IGROV1 ovarian; OVCAR-3 ovarian; HS 578T breast; NCI/ADR-RES ovarian; T-47D breast; BT-549 breast; MDA-MB-435 melanoma; SW-620 colon; HCT-116 colon; HCC-2998 colon; KM12 colon; MDA-MB-468 breast; MCF7 breast.
Common to all, as to assay: NCI-60 one-dose screen, 48 h (100 = growth as untreated, 0 = no growth, -100 = all killed)
What all share (details): 10 µM unless noted

About 83,000 compounds went through this panel and 20% of them were active in at least one assay; those are over-represented in the sample as a whole.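 Results are percent growth after 48 hours of single-concentration exposure. 100 means growth as in untreated cells, lower positive values show inhibition; negative values down to -100 show cell death.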 Values without a mark were called inactive. Active and inactive are the calls of the source. How the source made its calls: active means growth percent below 10; inactive means the rest.

In the case of `COc1c(F)ccc(C(=O)Nc2ccc3nc(NC(=O)C4CCCN(S(=O)(=O)c5cccc(Br)c5)C4)sc3c2)c1F` (stereo unspecified), the growth in the assay on SR leukemia was 55.9%; in the assay with RPMI-8226 leukemia it was 51.7%; with OVCAR-8 ovarian, 104%; in the assay on OVCAR-5 ovarian it was 104%; in the assay on OVCAR-4 ovarian, 73.6%; with SK-OV-3 ovarian it was 112%. Moreover, the growth was 86.8% in the assay on IGROV1 ovarian; 106% in the assay on OVCAR-3 ovarian; 56.6% in the assay with HS 578T breast; 85.3% with NCI/ADR-RES ovarian; 60.9% in the assay with T-47D breast; 74.5% in the assay on BT-549 breast. Besides, the growth in the assay with MDA-MB-435 melanoma is 90.7%; with SW-620 colon it was 94.5%; with HCT-116 colon, 67.9%; in the assay on HCC-2998 colon, 125%; in the assay on KM12 colon it was 78.7%; with MDA-MB-468 breast it was 98.1%.
Turning to `COc1ccc(-c2ccnc(SCc3cc4cc(Cl)ccc4[nH]c3=O)n2)cc1`, the growth was 92.5% in the assay with SR leukemia; 73.8% in the assay on RPMI-8226 leukemia; 34.1% in the assay on OVCAR-8 ovarian; 135% in the assay with OVCAR-5 ovarian; 10.1% in the assay on OVCAR-4 ovarian; -2.33% (active) in the assay with SK-OV-3 ovarian. For the same compound, the growth in the assay with IGROV1 ovarian was 95.8%; with OVCAR-3 ovarian it was 58.2%; in the assay on HS 578T breast it was -5.84% (active); in the assay on NCI/ADR-RES ovarian, 44.8%; with T-47D breast, 62.1%; in the assay on BT-549 breast, -18.5% (active). In addition, the growth in the assay with MDA-MB-435 melanoma is 68.5%; in the assay with SW-620 colon, 69.1%; in the assay with MCF7 breast it was 73%; in the assay on HCT-116 colon, 26.6%; with HCC-2998 colon it was 100%; in the assay on KM12 colon, 94.7%. For the same compound, the growth in the assay with MDA-MB-468 breast is 54.9%.
Consider `COc1ccc(NC(=O)Cn2c(O)c(N=Nc3ccc(S(N)(=O)=O)cc3)c3ccccc32)cc1`, for which the growth with SR leukemia was 83.8%; in the assay on RPMI-8226 leukemia, 71.6%; in the assay on OVCAR-8 ovarian, 24.5%; with OVCAR-5 ovarian, 65.9%; in the assay with OVCAR-4 ovarian it was 82.2%; in the assay with SK-OV-3 ovarian it was 30.3%. In addition, the growth in the assay on IGROV1 ovarian was 34.4%; in the assay on OVCAR-3 ovarian it was 50.7%; in the assay on HS 578T breast, 80.7%; in the assay with NCI/ADR-RES ovarian, 93.8%; in the assay on T-47D breast it was 66.5%; in the assay on BT-549 breast it was 15.8%. Also, the growth in the assay on MDA-MB-435 melanoma is 53%; in the assay on SW-620 colon, 25.2%; in the assay on MCF7 breast, 31.2%; in the assay with HCT-116 colon it was 3.37% (active); in the assay on HCC-2998 colon, 18%; with KM12 colon, 26.3%. For the same compound, the growth with MDA-MB-468 breast is 22.3%.
Turning to `O=C(Cn1c(/C=C/c2ccccc2)nc2ccccc2c1=O)Nc1ccccc1`, the growth with SR leukemia was 80.3%; in the assay with RPMI-8226 leukemia it was 90.2%; in the assay with OVCAR-8 ovarian, 44.4%; in the assay on OVCAR-5 ovarian it was 96.1%; in the assay on OVCAR-4 ovarian, -0.268% (active); with SK-OV-3 ovarian, 61.4%. The growth in the assay on IGROV1 ovarian is 107%; with OVCAR-3 ovarian it was 78.3%; with HS 578T breast, 82.5%; in the assay on NCI/ADR-RES ovarian it was 57.9%; in the assay with T-47D breast it was -11.3% (active); in the assay with BT-549 breast it was 91.3%. The growth in the assay with MDA-MB-435 melanoma was 105%; with SW-620 colon it was 75.9%; in the assay on HCT-116 colon it was 44.6%; in the assay on HCC-2998 colon, 95.2%; in the assay on KM12 colon, 101%; with MDA-MB-468 breast, 61.8%.
Turning to `NS(=O)(=O)c1ccc(CCNC(=O)CSc2ccc(-c3ccc(Br)cc3)nn2)cc1`, the growth is 55.9% in the assay on SR leukemia; 40.1% in the assay with RPMI-8226 leukemia; 64.6% in the assay with OVCAR-8 ovarian; 94.9% with OVCAR-5 ovarian; 49.3% in the assay on OVCAR-4 ovarian; 73% in the assay on SK-OV-3 ovarian. In addition, the growth is 72.1% in the assay with IGROV1 ovarian; 91% in the assay with OVCAR-3 ovarian; 73.1% in the assay on HS 578T breast; 102% with NCI/ADR-RES ovarian; 41.2% in the assay with T-47D breast; 39.5% in the assay on BT-549 breast. Besides, the growth with MDA-MB-435 melanoma is 59.1%; with SW-620 colon it was 72.2%; in the assay on HCT-116 colon, 21.3%; in the assay with HCC-2998 colon it was 92.5%; in the assay with KM12 colon, 66.4%; in the assay with MDA-MB-468 breast, 20.8%.
With `CC12CC[C@@H]3[C@]4(C)COC(c5cn[nH]c5-c5ccc(Cl)cc5)O[C@@H]4CC[C@@]3(C)[C@@H]1CC(C1=CCOC1=O)O2` (stereo partly specified), the growth with SR leukemia was 16.5%; in the assay on RPMI-8226 leukemia, 12%; in the assay on OVCAR-8 ovarian, 55.5%; in the assay with OVCAR-5 ovarian, 62.3%; in the assay with OVCAR-4 ovarian, 39.5%; in the assay on SK-OV-3 ovarian it was 55%. In addition, the growth in the assay on IGROV1 ovarian is 51%; in the assay on OVCAR-3 ovarian, 42.6%; in the assay on HS 578T breast, 51%; with NCI/ADR-RES ovarian, 42.5%; in the assay with T-47D breast, 6.42% (active); with BT-549 breast it was 5.38% (active). The growth was 47.7% in the assay with MDA-MB-435 melanoma; 49.4% in the assay on SW-620 colon; 25.1% with HCT-116 colon; 58% with HCC-2998 colon; 31.9% in the assay with KM12 colon; 0.753% (active) in the assay with MDA-MB-468 breast.
Regarding `O=c1oc2ccc(Br)cc2cc1C1=CSc2nc3sc4c(c3c(=O)n2N=C1)CCCC4`, the growth was 86.6% in the assay on SR leukemia; 101% in the assay on RPMI-8226 leukemia; 99.9% in the assay with OVCAR-8 ovarian; 102% in the assay with OVCAR-5 ovarian; 86.1% with OVCAR-4 ovarian; 80.3% in the assay with SK-OV-3 ovarian. The growth in the assay on IGROV1 ovarian was 90.8%; in the assay on OVCAR-3 ovarian it was 115%; in the assay with HS 578T breast it was 93.1%; in the assay with NCI/ADR-RES ovarian, 106%; in the assay with T-47D breast, 76.9%; in the assay on BT-549 breast it was 95.4%. For the same compound, the growth in the assay with MDA-MB-435 melanoma is 95.1%; in the assay on SW-620 colon, 108%; in the assay on HCT-116 colon it was 96.4%; in the assay with HCC-2998 colon, 125%; in the assay on KM12 colon it was 97.6%; with MDA-MB-468 breast it was 104%.
On to `O=C(c1ccc(OCCN2CCOCC2)cc1)C1[C@H](c2ccc(Cl)cc2)[C@@H](c2ccccc2)NC12C(=O)Nc1ccc(Br)cc12` (stereo partly specified), for which the growth with SR leukemia is -45.3% (active); in the assay with RPMI-8226 leukemia, 9.08% (active); in the assay with OVCAR-8 ovarian, 28.6%; in the assay with OVCAR-5 ovarian it was 41.3%; in the assay with OVCAR-4 ovarian, 50.3%; in the assay with SK-OV-3 ovarian, 37%. For the same compound, the growth with IGROV1 ovarian was 22.6%; in the assay on OVCAR-3 ovarian it was 29.5%; with HS 578T breast, 57.2%; in the assay with NCI/ADR-RES ovarian, 18.4%; with T-47D breast, 26.3%; in the assay with BT-549 breast, 54.1%. The growth in the assay with SW-620 colon was 37.3%; in the assay with MCF7 breast, 1.4% (active); with HCT-116 colon it was 4.57% (active); in the assay with HCC-2998 colon, -41.2% (active); in the assay with KM12 colon, 11.7%; with MDA-MB-468 breast, -8.11% (active).

For the origin of these results see PubChem BioAssay (NCI).
